In the supplement of paper PMC6089552:
Hit rate of the full screen: of about 3,200 compounds, about 300 (9.4%) showed activity. This excerpt belongs to a sample that is enriched for actives.

Tested on: A673/TR/shEF
Test: cell viability (LOESS-normalised, relative to median of negative controls) (log2 ratio); higher = more viable cells (less compound effect), active = hit call of the paper (over 3 MAD below the median)
Conditions: treatment time: 72 h
Procedure, shortened: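 For three days, A673/TR/shEF Ewing sarcoma cells in 384-well plates (1,500 per well) were treated with library compounds at two or more concentrations or with DMSO controls, after doxycycline had been added or withheld 24 h beforehand to induce EWS-FLI1 shRNA knockdown. Viability was read by CellTiter-Glo luminescence on an Envision reader. The data were LOESS-corrected per plate, divided by the median of negative controls and log2-transformed.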

[1] = 0.25 µM, library screen: screen1, EWS-FLI1 expression: high (no doxycycline)
[2] = 0.25 µM, library screen: screen1, EWS-FLI1 expression: low (doxycycline-induced shRNA knockdown)
[3] = 2.5 µM, library screen: screen1, EWS-FLI1 expression: high (no doxycycline)
[4] = 2.5 µM, library screen: screen1, EWS-FLI1 expression: low (doxycycline-induced shRNA knockdown)
[5] = 0.25 µM, library screen: screen2, EWS-FLI1 expression: high (no doxycycline)
[6] = 0.25 µM, library screen: screen2, EWS-FLI1 expression: low (doxycycline-induced shRNA knockdown)
[7] = 2.5 µM, library screen: screen2, EWS-FLI1 expression: high (no doxycycline)
[8] = 2.5 µM, library screen: screen2, EWS-FLI1 expression: low (doxycycline-induced shRNA knockdown)
[9] = 0.103 µM, library screen: screen3, EWS-FLI1 expression: high (no doxycycline)
[10] = 0.103 µM, library screen: screen3, EWS-FLI1 expression: low (doxycycline-induced shRNA knockdown)
[11] = 0.308 µM, library screen: screen3, EWS-FLI1 expression: high (no doxycycline)
[12] = 0.308 µM, library screen: screen3, EWS-FLI1 expression: low (doxycycline-induced shRNA knockdown)
[13] = 0.926 µM, library screen: screen3, EWS-FLI1 expression: high (no doxycycline)
[14] = 0.926 µM, library screen: screen3, EWS-FLI1 expression: low (doxycycline-induced shRNA knockdown)
[15] = 2.8 µM, library screen: screen3, EWS-FLI1 expression: high (no doxycycline)
[16] = 2.8 µM, library screen: screen3, EWS-FLI1 expression: low (doxycycline-induced shRNA knockdown)
[17] = 8.3 µM, library screen: screen3, EWS-FLI1 expression: high (no doxycycline)
[18] = 8.3 µM, library screen: screen3, EWS-FLI1 expression: low (doxycycline-induced shRNA knockdown)
[19] = 25 µM, library screen: screen3, EWS-FLI1 expression: high (no doxycycline)
[20] = 25 µM, library screen: screen3, EWS-FLI1 expression: low (doxycycline-induced shRNA knockdown)

Measured: cell viability (log2)

c1coc(CN2CCN(Cc3ccc4ccccc4c3)CC2)c1
inactive: [1] 0.0477 | [2] 0.0071 | [3] 0.142 | [4] 0.0832

COc1ccc2c(c1)CCC1C2CCC2(C)C1C[C@@H](O)[C@@H]2O (stereo partly drawn)
inactive: [1] 0.105 | [2] 0.0162 | [3] 0.204 | [4] -0.0118

OC[C@H]1O[C@@H](n2cnc3c(NCCc4ccccc4)ncnc32)C(O)[C@H]1O (stereo partly drawn)
inactive: [5] 0.15 | [6] 0.163 | [7] 0.0914 | [8] 0.0608

O=C(O)CCC(=O)OCC(NC(=O)C(Cl)Cl)C(O)c1ccc([N+](=O)[O-])cc1 (stereo not drawn)
inactive: 0.025 µM, library screen: screen2, EWS-FLI1 expression: high (no doxycycline) 0.127 | 0.025 µM, library screen: screen2, EWS-FLI1 expression: low (doxycycline-induced shRNA knockdown) 0.0706 | [1] -0.0271 | [2] 0.0474 | [5] 0.193 | [6] -0.0115 | [3] 0.0762 | [4] 0.177 | [7] 0.153 | [8] 0.083 | 25 µM, library screen: screen2, EWS-FLI1 expression: high (no doxycycline) 0.0706 | 25 µM, library screen: screen2, EWS-FLI1 expression: low (doxycycline-induced shRNA knockdown) 0.0478

O=c1c(O)c(-c2cc(O)c(O)c(O)c2)oc2cc(O)ccc12
inactive: [1] 0.128 | [2] -0.0317 | [3] 0.0648 | [4] 0.111

COc1cc(CN2CCN(Cc3cccc(F)c3)CC2)cc2c1OCO2
inactive: [1] 0.0873 | [2] 0.0661 | [3] 0.0312 | [4] 0.0566

COc1ccc(-c2ccc3c(N4CCOC[C@@H]4C)nc(N4CCOC[C@@H]4C)nc3n2)cc1CO
active: [9] -0.268 | [10] -0.292 | [11] -0.621 | [12] -0.525 | [13] -1.05 | [14] -0.821 | [15] -1.66 | [16] -1.37 | [17] -1.89 | [18] -1.59 | [19] -1.94 | [20] -1.78

COc1ccc(-c2ccc3c(N4CCOCC4)nc(N4C[C@@H](C)O[C@@H](C)C4)nc3n2)cc1CO
active: [15] -0.379 | [16] -0.377 | [17] -0.748 | [18] -0.617 | [19] -1.51 | [20] -1.39
inactive: [9] -0.102 | [10] -0.0255 | [11] -0.124 | [12] -0.0614 | [13] -0.171 | [14] -0.169

COc1cc(/C=C2\SC(NC(C)=O)=NC2=O)cc(Br)c1OC
inactive: [1] 0.0313 | [2] 0.0267 | [3] 0.0885 | [4] 0.0962

O=C(O)Cc1cc(I)c(Oc2cc(I)c(O)c(I)c2)c(I)c1
inactive: [1] 0.0518 | [2] 0.0863 | [3] 0.0776 | [4] -0.0191

COC(=O)[C@H](O)[C@H]1C(C)(C)[C@H](O)[C@@H]2CC3=C4CC(=O)O[C@@H](c5ccco5)[C@]4(C)CC[C@@H]3[C@@]1(C)C2=O
inactive: [1] 0.0837 | [2] 0.0423 | [3] 0.0416 | [4] -0.137

COc1ccc(C2NC(=O)NC(C)=C2C(=O)Nc2ccccc2Cl)cc1OC (stereo not drawn)
inactive: [1] 0.0783 | [2] 0.013 | [3] 0.0736 | [4] -0.0647

CCCCCCCCCCCCC/C=C/[C@@H](O)[C@@H](N)CO
inactive: 0.025 µM, library screen: screen1, EWS-FLI1 expression: high (no doxycycline) 0.0541 | 0.025 µM, library screen: screen1, EWS-FLI1 expression: low (doxycycline-induced shRNA knockdown) 0.028 | [1] 0.0998 | [2] 0.0415 | [5] 0.0615 | [6] 0.0389 | [3] 0.0515 | [4] 0.0695 | [7] 0.162 | [8] 0.0866
active: 25 µM, library screen: screen1, EWS-FLI1 expression: high (no doxycycline) -4.25 | 25 µM, library screen: screen1, EWS-FLI1 expression: low (doxycycline-induced shRNA knockdown) -4.31

CCCCCCCC/C=C/CCCCCCCC(=O)OC(CO)COC(=O)CCCCCCCCCCCCCCC (stereo not drawn)
inactive: [5] 0.242 | [6] 0.101 | [7] 0.231 | [8] 0.152

CCCCCCCCCCCCCCC[C@H](O)[C@H](N)CO
inactive: [5] 0.153 | [6] 0.105 | [7] 0.146 | [8] 0.102

CCC(C)n1ncn(-c2ccc(N3CCN(c4ccc(OC[C@H]5CO[C@](Cn6cncn6)(c6ccc(Cl)cc6Cl)O5)cc4)CC3)cc2)c1=O (stereo partly drawn)
inactive: [9] -0.00587 | [10] -0.0322 | [11] 0.0158 | [12] 0.0366 | [13] 0.0942 | [14] 0.0808 | [15] 0.0248 | [16] 0.0437 | [17] -0.13 | [18] 0.0912 | [19] 0.0658 | [20] 0.11

COC(=O)C(O)c1ccccc1 (stereo not drawn)
inactive: [1] 0.0881 | [2] 0.0567 | [3] 0.0992 | [4] 0.015

Nc1ccc2c3c(cccc13)C(=O)NC2=O
active: [5] -0.219
inactive: [6] 0.0582 | [7] 0.0677 | [8] 0.123

COc1cc(/C=C/C=O)cc(OC)c1OC
inactive: [1] 0.0589 | [2] 0.0132 | [3] 0.0586 | [4] 0.0289

OC1C=CC(Br)C(O)C1O (stereo not drawn)
inactive: [5] 0.12 | [6] 0.141 | [7] 0.0654 | [8] 0.0803

FC(F)(F)c1ccc(/C=C/c2nc(COc3ccc(CCCCn4ccnn4)cc3)co2)cc1
inactive: [10] -0.0943
active: [9] -0.325 | [11] -0.568 | [12] -0.12 | [13] -0.774 | [14] -0.153 | [15] -1.45 | [16] -0.118 | [17] -1.63 | [18] -0.193 | [19] -1.47 | [20] -0.184

CC(=O)OC1CC[C@@]2(C)C(CC[C@H]3[C@@H]4CC=C(C(C)=O)[C@@]4(C)C(=O)C[C@@H]32)C1 (stereo partly drawn)
inactive: [1] 0.0289 | [2] 0.0314 | [3] 0.141 | [4] 0.0915

COC(=O)C[C@H]1C(C)(C)[C@H](O)[C@@H]2CC3=C4CC(O)O[C@@H](c5ccoc5)[C@]4(C)CCC3[C@@]1(C)C2=O (stereo partly drawn)
inactive: [1] 0.0798 | [2] 0.183 | [3] 0.141 | [4] 0.127

C[C@H](NCCc1ccc(O)cc1)[C@H](O)c1ccc(O)cc1
inactive: [9] -0.0282 | [10] 0.0403 | [1] 0.119 | [2] 0.0926 | [5] 0.11 | [6] 0.0788 | [11] 0.0762 | [12] 0.0395 | [13] 0.0419 | [14] 0.0833 | [3] 0.157 | [4] 0.125 | [7] 0.0729 | [8] -0.0642 | [15] 0.0463 | [16] 0.0441 | [17] 0.098 | [18] 0.0382 | [19] 0.0513 | [20] 0.0444

COc1ccc(CCN(C)CCc2ccc(OC)c(OC)c2)cc1OC
inactive: [5] 0.187 | [6] 0.0366 | [7] 0.198 | [8] 0.0294

COc1ccc(CCNCC(O)c2ccc(O)cc2)cc1OC (stereo not drawn)
inactive: [5] 0.167 | [6] -0.0395
active: [7] -0.721 | [8] -0.108
